# Experimental data as given in PMC7862700, “An all-to-all approach to the identification of sequence-specific readers for epigenetic DNA modifications on cytosine”.
# Columns and labels:
# Assay in all cases: DAPPL (digital affinity profiling via proximity ligation, sequencing); 10 mM Tris-HCl pH 7.5, 50 mM NaCl, 1 mM DTT, 4% glycerol, room temperature, 30 min; GST-TFs on glutathione beads, 16-mer random dsDNA library, 0.1% formaldehyde crosslink after washing; high values mean tight binding
# FEV = target: T1, FEV (Homo sapiens, UniProt Q99581 1-238); conditions: protein: recombinant; tags: N-terminal GST; dsDNA, one strand shown
# T1 sequence: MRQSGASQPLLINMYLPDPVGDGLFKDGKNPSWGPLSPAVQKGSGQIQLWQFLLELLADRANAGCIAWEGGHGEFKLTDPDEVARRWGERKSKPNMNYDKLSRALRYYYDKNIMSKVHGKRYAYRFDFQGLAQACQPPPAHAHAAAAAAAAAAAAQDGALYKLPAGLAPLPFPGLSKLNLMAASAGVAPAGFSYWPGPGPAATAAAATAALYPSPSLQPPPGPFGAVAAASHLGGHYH
# Method in brief: (§1)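 Binding signal is given per hexamer as its read frequency for a factor divided by its frequency in the tag-only sample. GST-fused human transcription factors were expressed in yeast, captured on glutathione beads, barcoded with DNA and pooled with that sample, then incubated with 200 nmole of a 16-mer random double-stranded DNA library in Tris/NaCl/DTT/glycerol buffer for 30 min at room temperature. The pools were then washed, crosslinked, proximity-ligated, amplified by PCR and sequenced on an Illumina NextSeq500.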
# ETV5 = ETV5 (Homo sapiens, UniProt P41161 1-510); conditions: protein: recombinant; tags: N-terminal GST; dsDNA, one strand shown
# Chain of ETV5 (P41161 whole entry): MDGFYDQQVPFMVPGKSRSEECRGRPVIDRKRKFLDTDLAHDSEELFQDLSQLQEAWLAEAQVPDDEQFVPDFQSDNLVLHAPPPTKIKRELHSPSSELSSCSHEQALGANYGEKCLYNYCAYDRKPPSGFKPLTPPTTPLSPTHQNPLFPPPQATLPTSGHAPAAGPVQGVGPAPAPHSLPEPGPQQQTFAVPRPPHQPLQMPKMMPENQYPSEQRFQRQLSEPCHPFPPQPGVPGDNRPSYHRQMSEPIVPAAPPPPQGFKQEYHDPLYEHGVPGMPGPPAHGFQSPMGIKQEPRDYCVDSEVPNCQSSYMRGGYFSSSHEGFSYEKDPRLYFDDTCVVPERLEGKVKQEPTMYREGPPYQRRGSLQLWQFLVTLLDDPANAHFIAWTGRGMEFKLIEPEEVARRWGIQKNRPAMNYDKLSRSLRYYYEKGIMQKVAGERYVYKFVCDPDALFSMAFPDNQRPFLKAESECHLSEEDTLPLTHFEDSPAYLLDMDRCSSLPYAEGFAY
# Method in brief: as §1
# HSF1 = HSF1 (Homo sapiens, UniProt Q00613 1-529); conditions: protein: recombinant; tags: N-terminal GST; chain copies: 3; dsDNA, one strand shown
# Chain of HSF1 (Q00613 whole entry): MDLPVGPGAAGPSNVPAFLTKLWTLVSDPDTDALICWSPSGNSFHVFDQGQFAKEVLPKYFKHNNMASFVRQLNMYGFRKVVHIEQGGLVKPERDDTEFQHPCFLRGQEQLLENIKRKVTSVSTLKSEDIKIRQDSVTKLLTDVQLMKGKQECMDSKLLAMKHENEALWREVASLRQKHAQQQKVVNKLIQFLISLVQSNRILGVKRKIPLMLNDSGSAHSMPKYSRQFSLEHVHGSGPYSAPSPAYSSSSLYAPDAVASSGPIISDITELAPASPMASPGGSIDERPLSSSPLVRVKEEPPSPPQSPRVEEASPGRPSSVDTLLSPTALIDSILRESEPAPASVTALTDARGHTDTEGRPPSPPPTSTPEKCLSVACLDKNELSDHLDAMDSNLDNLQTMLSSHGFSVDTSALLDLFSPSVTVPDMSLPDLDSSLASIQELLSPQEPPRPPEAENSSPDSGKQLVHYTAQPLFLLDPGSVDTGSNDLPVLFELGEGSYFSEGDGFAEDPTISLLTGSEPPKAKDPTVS
# Method in brief: as §1
# SPIC = target: T2, SPIC (Homo sapiens, UniProt Q8N5J4 1-248); conditions: protein: recombinant; tags: N-terminal GST; dsDNA, one strand shown
# T2 sequence: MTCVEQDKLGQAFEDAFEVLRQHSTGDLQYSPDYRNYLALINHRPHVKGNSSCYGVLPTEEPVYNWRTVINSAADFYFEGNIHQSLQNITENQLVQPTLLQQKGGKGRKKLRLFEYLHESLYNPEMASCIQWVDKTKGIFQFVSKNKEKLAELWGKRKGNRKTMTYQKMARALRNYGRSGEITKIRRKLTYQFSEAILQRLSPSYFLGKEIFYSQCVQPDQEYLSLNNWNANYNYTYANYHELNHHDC
# Method in brief: as §1
# ELF4 = ELF4 (Homo sapiens, UniProt Q99607 1-663); conditions: protein: recombinant; tags: N-terminal GST; dsDNA, one strand shown
# Chain of ELF4 (Q99607 whole entry): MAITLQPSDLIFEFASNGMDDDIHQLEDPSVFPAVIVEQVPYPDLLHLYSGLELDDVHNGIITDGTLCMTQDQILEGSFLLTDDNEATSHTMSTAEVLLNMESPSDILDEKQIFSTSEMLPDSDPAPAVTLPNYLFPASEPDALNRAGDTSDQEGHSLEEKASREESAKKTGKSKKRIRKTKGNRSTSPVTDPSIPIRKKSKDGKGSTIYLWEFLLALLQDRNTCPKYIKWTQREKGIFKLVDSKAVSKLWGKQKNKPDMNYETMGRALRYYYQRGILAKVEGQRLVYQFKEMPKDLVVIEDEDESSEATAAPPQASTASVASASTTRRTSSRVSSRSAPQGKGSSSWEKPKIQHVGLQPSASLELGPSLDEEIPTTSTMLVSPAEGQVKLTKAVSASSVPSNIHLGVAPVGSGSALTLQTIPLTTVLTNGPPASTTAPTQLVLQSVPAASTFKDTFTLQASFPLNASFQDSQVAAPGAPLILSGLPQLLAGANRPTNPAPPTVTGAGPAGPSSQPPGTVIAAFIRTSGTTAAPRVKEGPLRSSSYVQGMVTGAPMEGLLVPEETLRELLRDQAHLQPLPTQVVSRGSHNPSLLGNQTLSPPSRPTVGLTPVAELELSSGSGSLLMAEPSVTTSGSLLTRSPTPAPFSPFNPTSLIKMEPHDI
# Method in brief: as §1
# ELK4 = target: T3, ELK4 (Homo sapiens, UniProt P28324-2 1-405); conditions: protein: recombinant; tags: N-terminal GST; dsDNA, one strand shown
# T3 sequence: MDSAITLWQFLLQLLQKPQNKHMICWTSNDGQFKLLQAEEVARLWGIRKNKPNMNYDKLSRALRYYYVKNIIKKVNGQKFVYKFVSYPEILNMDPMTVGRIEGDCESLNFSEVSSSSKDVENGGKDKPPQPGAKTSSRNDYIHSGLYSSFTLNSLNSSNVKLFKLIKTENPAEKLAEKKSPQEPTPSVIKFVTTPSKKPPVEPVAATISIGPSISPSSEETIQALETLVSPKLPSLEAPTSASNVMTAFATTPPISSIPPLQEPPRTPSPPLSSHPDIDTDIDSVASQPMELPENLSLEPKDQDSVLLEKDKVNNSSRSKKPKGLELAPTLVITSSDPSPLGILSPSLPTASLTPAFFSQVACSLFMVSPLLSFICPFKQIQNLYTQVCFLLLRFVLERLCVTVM
# Method in brief: as §1
# ETV2 = target: T4, ETV2 (Homo sapiens, UniProt O00321 1-342); conditions: protein: recombinant; tags: N-terminal GST; dsDNA, one strand shown
# T4 sequence: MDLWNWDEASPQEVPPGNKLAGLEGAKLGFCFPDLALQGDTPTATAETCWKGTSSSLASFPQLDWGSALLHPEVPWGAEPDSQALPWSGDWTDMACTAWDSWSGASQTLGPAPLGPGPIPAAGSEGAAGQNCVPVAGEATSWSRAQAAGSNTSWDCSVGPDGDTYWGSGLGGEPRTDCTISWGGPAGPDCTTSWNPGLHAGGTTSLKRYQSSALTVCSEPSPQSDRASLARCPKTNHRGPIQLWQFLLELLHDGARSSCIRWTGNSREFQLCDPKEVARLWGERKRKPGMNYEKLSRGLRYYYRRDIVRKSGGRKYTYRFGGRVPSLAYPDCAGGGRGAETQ
# Method in brief: as §1
# ELF3 = target: T5, ELF3 (Homo sapiens, UniProt P78545 1-371); conditions: protein: recombinant; tags: N-terminal GST; dsDNA, one strand shown
# T5 sequence: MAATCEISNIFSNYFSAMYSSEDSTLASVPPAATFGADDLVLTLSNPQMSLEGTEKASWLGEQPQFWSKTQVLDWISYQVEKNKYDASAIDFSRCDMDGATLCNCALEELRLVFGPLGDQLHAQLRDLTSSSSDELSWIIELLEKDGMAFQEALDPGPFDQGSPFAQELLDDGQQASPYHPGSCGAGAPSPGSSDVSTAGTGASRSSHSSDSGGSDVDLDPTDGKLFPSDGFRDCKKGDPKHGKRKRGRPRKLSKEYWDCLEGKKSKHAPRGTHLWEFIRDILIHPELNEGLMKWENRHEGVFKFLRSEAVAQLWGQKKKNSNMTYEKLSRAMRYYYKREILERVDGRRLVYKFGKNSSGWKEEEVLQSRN
# Method in brief: as §1
# CRX = CRX (Homo sapiens, UniProt O43186 1-299); conditions: protein: recombinant; tags: N-terminal GST; dsDNA, one strand shown
# Chain of CRX (O43186 whole entry): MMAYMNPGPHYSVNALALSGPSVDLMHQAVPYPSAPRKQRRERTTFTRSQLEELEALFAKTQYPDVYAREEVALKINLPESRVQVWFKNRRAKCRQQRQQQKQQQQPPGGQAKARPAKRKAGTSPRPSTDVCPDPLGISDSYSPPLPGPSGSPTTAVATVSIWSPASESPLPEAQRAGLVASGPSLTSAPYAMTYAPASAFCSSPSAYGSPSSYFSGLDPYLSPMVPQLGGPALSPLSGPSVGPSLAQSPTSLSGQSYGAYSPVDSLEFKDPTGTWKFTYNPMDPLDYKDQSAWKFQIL
# Method in brief: as §1
# ETV1 = ETV1 (Homo sapiens, UniProt P50549 1-477); conditions: protein: recombinant; tags: N-terminal GST; dsDNA, one strand shown
# Chain of ETV1 (P50549 whole entry): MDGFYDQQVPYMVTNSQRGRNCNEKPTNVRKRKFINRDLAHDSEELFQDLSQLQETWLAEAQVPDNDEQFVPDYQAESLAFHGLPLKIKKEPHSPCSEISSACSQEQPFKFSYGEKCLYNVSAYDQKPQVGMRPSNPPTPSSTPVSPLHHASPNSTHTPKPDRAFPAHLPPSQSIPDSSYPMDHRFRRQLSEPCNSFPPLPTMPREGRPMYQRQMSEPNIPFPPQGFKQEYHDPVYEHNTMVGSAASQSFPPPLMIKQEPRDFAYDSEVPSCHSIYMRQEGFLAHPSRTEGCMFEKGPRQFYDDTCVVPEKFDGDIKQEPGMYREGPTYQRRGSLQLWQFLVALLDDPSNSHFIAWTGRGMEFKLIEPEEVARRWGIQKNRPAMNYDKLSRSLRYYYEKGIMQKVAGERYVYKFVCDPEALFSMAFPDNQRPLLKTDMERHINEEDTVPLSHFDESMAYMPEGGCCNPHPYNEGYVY
# Method in brief: as §1
# ERF = target: T6, ERF (Homo sapiens, UniProt P50548 1-548); conditions: protein: recombinant; tags: N-terminal GST; dsDNA, one strand shown
# T6 sequence: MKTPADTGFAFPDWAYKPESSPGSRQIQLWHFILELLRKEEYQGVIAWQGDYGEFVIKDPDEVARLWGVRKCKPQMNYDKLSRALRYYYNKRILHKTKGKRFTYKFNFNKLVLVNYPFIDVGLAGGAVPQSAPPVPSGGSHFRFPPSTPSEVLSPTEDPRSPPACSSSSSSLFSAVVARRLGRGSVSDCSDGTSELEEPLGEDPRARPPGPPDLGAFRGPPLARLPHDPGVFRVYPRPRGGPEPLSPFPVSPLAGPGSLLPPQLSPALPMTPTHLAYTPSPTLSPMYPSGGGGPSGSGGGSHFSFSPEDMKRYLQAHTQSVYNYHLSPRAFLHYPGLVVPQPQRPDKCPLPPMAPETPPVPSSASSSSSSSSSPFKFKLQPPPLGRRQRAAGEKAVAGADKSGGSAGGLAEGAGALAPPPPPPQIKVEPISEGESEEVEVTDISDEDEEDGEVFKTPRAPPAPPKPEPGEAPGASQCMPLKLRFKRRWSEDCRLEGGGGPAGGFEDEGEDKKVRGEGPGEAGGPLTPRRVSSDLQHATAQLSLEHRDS
# Method in brief: as §1
# ETV3L = target: T7, ETV3L (Homo sapiens, UniProt Q6ZN32 1-361); conditions: protein: recombinant; tags: N-terminal GST; dsDNA, one strand shown
# T7 sequence: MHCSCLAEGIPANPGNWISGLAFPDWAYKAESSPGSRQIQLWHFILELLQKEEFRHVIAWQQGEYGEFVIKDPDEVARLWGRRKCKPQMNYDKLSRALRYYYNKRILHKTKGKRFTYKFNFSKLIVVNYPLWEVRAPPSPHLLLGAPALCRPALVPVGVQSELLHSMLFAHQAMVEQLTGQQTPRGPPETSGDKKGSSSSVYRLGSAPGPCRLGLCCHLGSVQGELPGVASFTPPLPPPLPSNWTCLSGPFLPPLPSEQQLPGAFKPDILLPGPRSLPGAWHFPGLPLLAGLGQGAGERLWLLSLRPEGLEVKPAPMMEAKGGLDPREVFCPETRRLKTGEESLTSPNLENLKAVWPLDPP
# Method in brief: as §1
# ETS2 = target: T8, ETS2 (Homo sapiens, UniProt P15036 1-469); conditions: protein: recombinant; tags: N-terminal GST; dsDNA, one strand shown
# T8 sequence: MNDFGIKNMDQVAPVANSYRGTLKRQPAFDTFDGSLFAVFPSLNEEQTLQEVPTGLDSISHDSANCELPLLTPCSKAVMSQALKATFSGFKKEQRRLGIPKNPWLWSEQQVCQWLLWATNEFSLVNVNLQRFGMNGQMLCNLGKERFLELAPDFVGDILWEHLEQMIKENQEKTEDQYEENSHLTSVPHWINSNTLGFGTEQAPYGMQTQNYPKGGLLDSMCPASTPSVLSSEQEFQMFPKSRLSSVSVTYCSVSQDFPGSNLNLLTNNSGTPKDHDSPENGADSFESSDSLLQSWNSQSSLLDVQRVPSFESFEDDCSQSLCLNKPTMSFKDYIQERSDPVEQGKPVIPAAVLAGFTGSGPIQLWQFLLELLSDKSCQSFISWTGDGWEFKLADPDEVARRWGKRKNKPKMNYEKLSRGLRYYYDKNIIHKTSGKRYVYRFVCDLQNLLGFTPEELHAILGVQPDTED
# Method in brief: as §1
# SPDEF = target: T9, SPDEF (Homo sapiens, UniProt O95238 1-335); conditions: protein: recombinant; tags: N-terminal GST; dsDNA, one strand shown
# T9 sequence: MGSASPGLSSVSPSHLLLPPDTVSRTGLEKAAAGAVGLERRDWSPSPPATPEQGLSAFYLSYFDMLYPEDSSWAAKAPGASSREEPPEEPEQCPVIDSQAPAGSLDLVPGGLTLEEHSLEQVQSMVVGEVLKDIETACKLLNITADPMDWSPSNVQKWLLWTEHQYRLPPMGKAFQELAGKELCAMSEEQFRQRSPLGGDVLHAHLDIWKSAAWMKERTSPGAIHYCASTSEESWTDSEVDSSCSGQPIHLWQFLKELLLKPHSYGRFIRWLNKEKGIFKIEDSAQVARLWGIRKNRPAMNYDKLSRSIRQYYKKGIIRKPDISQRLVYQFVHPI
# Method in brief: as §1
# ETV7 = target: T10, ETV7 (Homo sapiens, UniProt Q9Y603 1-341); conditions: protein: recombinant; tags: N-terminal GST; dsDNA, one strand shown
# T10 sequence: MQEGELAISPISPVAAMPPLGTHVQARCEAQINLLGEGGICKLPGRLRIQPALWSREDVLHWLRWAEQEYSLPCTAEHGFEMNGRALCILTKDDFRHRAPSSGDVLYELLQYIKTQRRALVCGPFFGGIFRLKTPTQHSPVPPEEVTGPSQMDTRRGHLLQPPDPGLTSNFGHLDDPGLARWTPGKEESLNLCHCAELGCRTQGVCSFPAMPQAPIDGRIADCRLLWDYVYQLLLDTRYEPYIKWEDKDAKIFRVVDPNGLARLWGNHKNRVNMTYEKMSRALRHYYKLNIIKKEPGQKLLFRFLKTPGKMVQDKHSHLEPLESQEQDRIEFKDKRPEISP
# Method in brief: as §1
# ELF5 = target: T11, ELF5 (Homo sapiens, UniProt Q9UKW6-2 1-255); conditions: protein: recombinant; tags: N-terminal GST; dsDNA, one strand shown
# T11 sequence: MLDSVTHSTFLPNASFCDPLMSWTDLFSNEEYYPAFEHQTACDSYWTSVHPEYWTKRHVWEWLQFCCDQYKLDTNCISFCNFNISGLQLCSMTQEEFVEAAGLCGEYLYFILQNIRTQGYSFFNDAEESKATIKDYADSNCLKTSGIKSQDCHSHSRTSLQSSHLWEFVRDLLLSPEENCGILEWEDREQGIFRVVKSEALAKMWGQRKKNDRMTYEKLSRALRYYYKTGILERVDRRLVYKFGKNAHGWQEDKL
# Method in brief: as §1
# ETV3 = target: T12, ETV3 (Homo sapiens, UniProt P41162-2 1-143); conditions: protein: recombinant; tags: N-terminal GST; dsDNA, one strand shown
# T12 sequence: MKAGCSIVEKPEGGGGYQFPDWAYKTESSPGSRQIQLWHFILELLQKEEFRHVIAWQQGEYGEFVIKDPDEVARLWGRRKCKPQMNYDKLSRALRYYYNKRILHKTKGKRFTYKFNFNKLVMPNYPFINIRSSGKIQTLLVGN
# Method in brief: as §1
# ETV6 = ETV6 (Homo sapiens, UniProt P41212 1-452); conditions: protein: recombinant; tags: N-terminal GST; dsDNA, one strand shown
# Chain of ETV6 (P41212 whole entry): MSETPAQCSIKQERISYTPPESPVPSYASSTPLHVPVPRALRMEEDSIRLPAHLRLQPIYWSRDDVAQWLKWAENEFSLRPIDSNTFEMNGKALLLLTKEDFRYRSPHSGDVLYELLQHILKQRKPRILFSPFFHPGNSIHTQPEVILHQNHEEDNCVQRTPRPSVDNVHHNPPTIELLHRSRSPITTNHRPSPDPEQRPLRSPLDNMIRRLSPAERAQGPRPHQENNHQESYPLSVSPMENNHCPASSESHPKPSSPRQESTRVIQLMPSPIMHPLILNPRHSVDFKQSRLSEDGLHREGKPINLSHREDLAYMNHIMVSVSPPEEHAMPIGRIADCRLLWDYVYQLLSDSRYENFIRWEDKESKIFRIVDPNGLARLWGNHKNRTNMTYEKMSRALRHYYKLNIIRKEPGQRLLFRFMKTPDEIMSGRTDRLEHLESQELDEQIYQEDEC
# Method in brief: as §1
sequence,measurement,setting,value
TACGCC,binding signal,FEV,"1.25 fold enrichment (6-mer frequency, TF over GST control)"
same,binding signal,ETV5,"1.26 fold enrichment (6-mer frequency, TF over GST control)"
same,binding signal,HSF1,"1.17 fold enrichment (6-mer frequency, TF over GST control)"
same,binding signal,SPIC,"1.32 fold enrichment (6-mer frequency, TF over GST control)"
same,binding signal,ELF4,"1.29 fold enrichment (6-mer frequency, TF over GST control)"
same,binding signal,ELK4,"1.24 fold enrichment (6-mer frequency, TF over GST control)"
same,binding signal,ETV2,"1.02 fold enrichment (6-mer frequency, TF over GST control)"
same,binding signal,ELF3,"1.14 fold enrichment (6-mer frequency, TF over GST control)"
same,binding signal,CRX,"1.2 fold enrichment (6-mer frequency, TF over GST control)"
same,binding signal,ETV1,"1.22 fold enrichment (6-mer frequency, TF over GST control)"
same,binding signal,ERF,"1.36 fold enrichment (6-mer frequency, TF over GST control)"
same,binding signal,ETV3L,"1.36 fold enrichment (6-mer frequency, TF over GST control)"
same,binding signal,ETS2,"1.29 fold enrichment (6-mer frequency, TF over GST control)"
same,binding signal,SPDEF,"1.26 fold enrichment (6-mer frequency, TF over GST control)"
same,binding signal,ETV7,"1.19 fold enrichment (6-mer frequency, TF over GST control)"
same,binding signal,ELF5,"1.2 fold enrichment (6-mer frequency, TF over GST control)"
same,binding signal,ETV3,"1.27 fold enrichment (6-mer frequency, TF over GST control)"
same,binding signal,ETV6,"1.28 fold enrichment (6-mer frequency, TF over GST control)"
